# This is part of a sample that, as a whole, favours compounds with a hit. Of some 83,000 tested, about 20% had one in any assay.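 Single-dose data. Exposure time 48 hours. Values below 10 considered active.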 Values without a mark were called inactive. The source made the active and inactive calls.
# How the values were obtained:
# Test in all cases: NCI-60 one-dose screen, 48 h (100 = growth as untreated, 0 = no growth, -100 = all killed)
# Settings in all cases: 10 µM unless noted
# [1] = tested on: SK-MEL-2 melanoma
# [2] = tested on: EKVX NSCLC
# [3] = tested on: SN12C renal
# [4] = tested on: UO-31 renal
# [5] = tested on: TK-10 renal
# [6] = tested on: ACHN renal
# [7] = tested on: CAKI-1 renal
# [8] = tested on: A498 renal
# [9] = tested on: CCRF-CEM leukemia
# [10] = tested on: MOLT-4 leukemia
# [11] = tested on: SR leukemia
# [12] = tested on: OVCAR-8 ovarian
# [13] = tested on: OVCAR-5 ovarian
# [14] = tested on: OVCAR-4 ovarian
# [15] = tested on: SK-OV-3 ovarian
# [16] = tested on: OVCAR-3 ovarian
# [17] = tested on: HS 578T breast
# [18] = tested on: NCI/ADR-RES ovarian
# [19] = tested on: IGROV1 ovarian
Structure (SMILES),growth [1],growth [2],growth [3],growth [4],growth [5],growth [6],growth [7],growth [8],growth [9],growth [10],growth [11],growth [12],growth [13],growth [14],growth [15],growth [16],growth [17],growth [18],growth [19] [%]
N#Cc1c(-c2ccc(Cl)cc2)nc(NCCO)[nH]c1=O,94.4%,157%,96.2%,74.5%,97.9%,101%,94.2%,125%,113%,99.5%,99.5%,103%,91.6%,108%,102%,104%,109%,98.8%,
CN(C)CCN1CCN(c2ncccc2C2Nc3ccccc3-n3cccc32)CC1 (stereo unspecified),124%,102%,101%,77.8%,103%,105%,85.4%,86.7%,102%,98.2%,98.3%,,100%,113%,107%,115%,95.7%,104%,105
CCCCCCNC(=O)Oc1ccc(/C(=C(\C)c2ccc(OC)cc2)c2ccc(OCCN3CCCCC3)cc2)cc1,69.2%,74%,74.3%,21.6%,102%,84.2%,72.3%,88.1%,66.5%,41.8%,0.84% (active),,82.6%,63.1%,70%,80.9%,65.7%,75.8%,53.8
COc1ccc2sc3c(NCCCN(C)C)nc4ccccc4c3c(=O)c2c1,95.9%,70%,72.3%,48.4%,78%,69.9%,63%,17.4%,4.23% (active),-16.2% (active),-39.2% (active),,89.8%,-9.97% (active),74.9%,-18.5% (active),73%,55.7%,54.2
CCCCC[C@H](O)C/C=C1/C(=O)C=C[C@@H]1C/C=C\CCCC(=O)O,79.6%,100%,52.3%,81.9%,111%,83.2%,80.7%,109%,14.9%,43.2%,15.8%,33.7%,152%,77.8%,118%,22.2%,95.6%,54.4%,
COC(=O)CCC/C=C\C[C@H]1C=CC(=O)/C1=C/C[C@@H](O)CCc1cccc(C(F)(F)F)c1,-5.48% (active),6.52% (active),-36% (active),-92.5% (active),-3.59% (active),-87.2% (active),12.6%,-26.7% (active),-6% (active),-14.2% (active),-15.3% (active),8.44% (active),-26.6% (active),20%,24.6%,-62.5% (active),32.3%,9.64% (active),
NCCOc1ncccc1/C=C1\c2ccccc2-c2ccc(C(F)F)cc21,115%,79.7%,16.8%,31.1%,86.6%,4.83% (active),35.5%,47.5%,6.32% (active),2.92% (active),2.72% (active),56.4%,69.6%,,64.3%,76.2%,53.4%,57.4%,32.5
CCCCCCCNC(=O)CCCNc1ncnc2c1ncn2-c1cccc(C(C)O)c1 (stereo unspecified),105%,76.4%,91.4%,83.6%,97.5%,89.6%,90.2%,123%,18.4%,78.2%,84.2%,91.1%,88.2%,84.8%,104%,87.1%,97.4%,95.8%,
N#CC1=C(N)Oc2c(sc3c(Br)cccc23)C1c1ccc(Br)cc1 (stereo unspecified),8.78% (active),45.6%,25.8%,36.3%,54.6%,56%,32.8%,23.9%,10.1%,7.14% (active),4.23% (active),36.1%,56.3%,48.9%,36%,-8.57% (active),14.1%,2.32% (active),
C/C(=N/NC(N)=S)c1sc(Nc2cccc(Cl)c2)nc1C,86.6%,74.1%,76.1%,35.7%,86.7%,80.5%,63.8%,81.4%,82.4%,50%,90.1%,,86.8%,63.6%,116%,76.8%,88.2%,86.7%,86
Cc1nc2ccccc2n1-c1ncnc2c1CC(C)c1ccccc1N2C (stereo unspecified),78.3%,92.7%,87.8%,71.3%,97.4%,93.2%,79.9%,70.4%,76.3%,60.3%,19.7%,85%,101%,92.4%,85.9%,94.6%,82.5%,67.8%,
O=C(O)c1cn(C2CC2)c2cc(N3CCN(C(=O)Nc4nc(-c5ccc(Cl)cc5)cs4)CC3)c(F)cc2c1=O,-18.9% (active),19.6%,7.2% (active),2.13% (active),21.8%,6.02% (active),17.1%,-3.82% (active),13.6%,2.05% (active),11.2%,7.37% (active),27.5%,23.7%,-2.39% (active),5.86% (active),35.5%,38.1%,
COc1cccc(-c2nc(-c3ccc(NC(=O)C(C)C)cc3)[nH]c2-c2ccnc(Br)c2)c1,22%,45.1%,61.7%,12.1%,54%,28.8%,36.2%,2.23% (active),21.8%,14.3%,-14.5% (active),,70.2%,33.3%,46.4%,37.3%,-13.2% (active),46.7%,52.1
O=C1c2cccc3cccc(c23)C(=O)N1N1C(=O)c2cccc3c(NC4CCCCC4)ccc(c23)C1=O,105%,89.3%,91.7%,66.3%,126%,92.2%,79.9%,95.5%,89.1%,89.6%,90.2%,96.2%,90.6%,,92.1%,105%,103%,95.4%,102
O=C(CCN1C(=O)/C(=C/c2ccc(O)cc2)SC1=S)Nc1ccccc1,111%,100%,87.6%,67%,102%,92%,97.1%,97.8%,72.2%,85.5%,119%,,106%,89.6%,65.9%,108%,93.3%,99.1%,94.6
CN1CCN(Cc2ccc(NC(=O)c3ccc(C(C)(C)C)c(C#Cc4cnc5cccnn45)c3)cc2C(F)(F)F)CC1,33.7%,-32.8% (active),-67.4% (active),-47% (active),-93.8% (active),-75.2% (active),-45.1% (active),75.5%,-36.7% (active),-57% (active),-49.7% (active),-30.4% (active),-25.4% (active),15%,-56.6% (active),-68.5% (active),-24.8% (active),-43.5% (active),
CN1C(=O)CNC(=O)[C@H](NC(=O)c2nc3ccccc3cc2O)CSSC[C@H]1C(=O)NCCc1nc2ccccc2cc1O,-17.1% (active),73.9%,69.2%,56.5%,67.9%,78.6%,105%,131%,23.5%,0.111% (active),-41.8% (active),92.2%,129%,90.7%,117%,19.5%,92.3%,105%,
